33 compounds from PubChem BioAssay (NCATS) can be followed below.

The structures appear in SMILES notation. Results filed as inconclusive are left out. Entries that show only a call come without a potency. The source made the active and inactive calls. Unless noted, the call rests on the fitted dose curve.

Tested on in one assay: not listed separately
The assay can be described thus: qHTS for Inhibitors of Plasmodium falciparum (HB3) proliferation (AID 504318; active means well fitted curve in the direction sought with a large enough effect; an effect the other way counts as inactive or inconclusive; further: nearly all actives have a fitted effect of over 60% in size; further: potency means the concentration at half of the fitted maximal effect). As to conditions: P. falciparum HB3 in erythrocytes, SYBR Green DNA, 72 h; series mostly up to 7.21 µM. Summed up: (§1)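 Parasite growth measured as SYBR Green DNA fluorescence (ex 485, em 535 nm) after overnight lysis following 72 h culture at 37 °C, 0.3% parasitemia, 2.5% hematocrit. Values normalized against DMSO and 0.29 uM artemisinin controls, with plate-stack correction.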
For `CC1(C)CC(=O)C2=C(C1)O[C@@]1(CCCCN3C(=O)c4ccccc4C3=O)Cc3ccccc3[C@H]2O1`, the Potency was 1510 nM (active).

Turning to `C=CCN=C1NC(c2cccc(C(F)(F)F)c2)C(C(=O)OC)=C(C)N1Cc1ccccc1` (centres undefined), the Potency result was “inactive”.

Regarding `O=C1C2=C(C(=O)c3ccccc31)[C@H]1O[C@](c3ccsc3)(Cc3ccccc31)O2`, the Potency was 1900 nM (active). Same read-out and setting: then `CC12C=C(C=Cc3ccc(Br)cc3)C(C)(C1)[C@H](c1ccc(Br)cc1)CC2=O` (some centres undefined), with 1690 nM (active). Take `CCCNC(=O)OC[C@H]1O[C@H](CCON=C(C)CCN2CCCCc3nc(C)c(C)cc32)C=C[C@H]1Oc1ccc(OC)cc1`: the Potency is 2820 nM (active).

Tested on in a further assay: not listed separately
The assay can be described thus: qHTS for Inhibitors of Plasmodium falciparum (CP250) proliferation (AID 504320; active means well fitted curve in the direction sought with a large enough effect; an effect the other way counts as inactive or inconclusive). As to conditions: P. falciparum CP250 in erythrocytes, SYBR Green DNA, 72 h; series mostly up to 6.7 µM. The essentials: as §1
(In qHTS, concentration-response curves come from the screen itself.)
For the compound `COC(=O)c1ccc(CN2C(=O)[C@@]3(CC(C)=CC[C@@H](C)O3)c3ccccc32)cc1`, the Potency entry is “inactive”. With `COC(=O)C1=C(C)N(Cc2ccccc2)C(=NCCCCO)NC1c1cccc(F)c1` (centres undefined), the Potency result was “inactive”. Regarding `C=C(C)C(=O)C=CC=Cc1ccccc1`, the Potency entry is “inactive”.

The target of a further assay is Atrial natriuretic peptide receptor 1 (Homo sapiens) (UniProt P16066). The assay can be described thus: Natriuretic polypeptide receptor (hNpr1) antagonism - Pilot CMLD screen (AID 1347052).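 Further: HEK293 cells with hNpr1 stimulated by hNppA peptide at 0.1 nM; cGMP level read as GloSensor luciferase luminescence after agonist stimulation.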 As to conditions: HEK293 hNpr1 GloSensor cGMP luminescence, ANP-stimulated; series mostly up to 9.22 µM.
Atrial natriuretic peptide receptor 1 (Homo sapiens), sequence (P16066 whole entry, looked up): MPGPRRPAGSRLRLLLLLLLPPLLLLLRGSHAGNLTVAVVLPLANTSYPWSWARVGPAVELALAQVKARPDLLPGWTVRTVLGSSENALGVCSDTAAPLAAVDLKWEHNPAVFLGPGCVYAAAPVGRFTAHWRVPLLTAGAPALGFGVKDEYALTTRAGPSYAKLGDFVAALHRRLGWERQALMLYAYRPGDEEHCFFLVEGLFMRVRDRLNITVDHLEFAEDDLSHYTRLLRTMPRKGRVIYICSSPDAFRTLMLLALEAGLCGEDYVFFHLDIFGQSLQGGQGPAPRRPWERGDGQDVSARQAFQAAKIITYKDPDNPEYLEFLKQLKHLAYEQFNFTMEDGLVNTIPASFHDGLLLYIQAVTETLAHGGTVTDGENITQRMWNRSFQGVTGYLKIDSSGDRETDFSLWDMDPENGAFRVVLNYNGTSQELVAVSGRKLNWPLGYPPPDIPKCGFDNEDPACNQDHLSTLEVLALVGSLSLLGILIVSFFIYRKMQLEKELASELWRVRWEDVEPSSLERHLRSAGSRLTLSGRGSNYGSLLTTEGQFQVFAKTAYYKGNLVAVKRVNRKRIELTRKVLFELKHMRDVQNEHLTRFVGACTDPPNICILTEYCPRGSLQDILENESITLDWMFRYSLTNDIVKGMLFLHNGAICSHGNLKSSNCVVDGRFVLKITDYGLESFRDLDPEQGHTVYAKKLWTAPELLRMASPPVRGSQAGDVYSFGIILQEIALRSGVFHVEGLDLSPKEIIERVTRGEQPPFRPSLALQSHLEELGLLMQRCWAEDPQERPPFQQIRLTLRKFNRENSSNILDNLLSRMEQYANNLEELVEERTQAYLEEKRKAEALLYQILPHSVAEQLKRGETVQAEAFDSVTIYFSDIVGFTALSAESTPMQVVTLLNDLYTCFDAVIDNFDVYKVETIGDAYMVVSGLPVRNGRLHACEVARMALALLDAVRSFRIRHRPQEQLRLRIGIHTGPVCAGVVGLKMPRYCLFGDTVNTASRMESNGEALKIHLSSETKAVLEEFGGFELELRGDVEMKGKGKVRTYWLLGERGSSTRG
On to `C=C(C[C@@]1(C(=O)OC)C=C[C@@H](C)[C@H](c2ccccc2Br)N1C(=O)C(F)(F)F)c1ccccc1`, for which the Potency result is “inactive”. As for `COC(=O)C1=C(C(=O)OC)[C@@H]2N(Cc3ccccc3)c3ccccc3[C@@]23C[C@@H](CO)N(C(=O)CC(C)C)C3=N1`, the Potency entry is “inactive”. With `COC(=O)c1ccc(CN2C(=O)[C@@]3(CC(C)=CC[C@@H](C)O3)c3ccccc32)cc1`, the Potency result is “inactive”. With `COc1ccc(O[C@H]2C=C[C@@H](c3ccccc3)O[C@H]2COC(=O)CCC(C)=NOC[C@@H](C)[C@H](OCc2ccccc2)C(C)C)cc1`, the Potency result is “inactive”. As for `CC#CCN1c2ccccc2[C@]23CCC(=O)N(Cc4ccco4)C2=NC(C(=O)OC)=C(C(=O)OC)[C@H]13`, the Potency result is “inactive”. Consider `O=C(N[C@H](c1cccc(Br)c1)[C@@H]1CCCC=C1c1ccccc1)C(F)(F)F`, for which the Potency result is “inactive”. In the case of `C=CC[C@@H]1C=C[C@H](ON=C(C)CCN2CCc3nc(CC)c(CC)cc3C2)[C@H](CO)O1`, the Potency entry was “inactive”. Same read-out and setting: with `CCCCCCc1cc2cc(OC)c(OC)cc2c2c(C(=O)OC)c(C(=O)OC)c(C(=O)OC)n12` the entry was “inactive”; with `C=C(C)[C@@H]1CC2=C(OC)C(CC=C(C)C)(CC=C(C)C)C(=O)C(C(=O)c3ccccc3)=C2O1`, “inactive”. Still for that read-out and setting: then `COc1ccccc1C=CC1=CC2(C)CC1(C)C(c1ccccc1OC)CC2=O` (centres undefined), with “inactive”; and `COc1ccc(O[C@H]2C=C[C@@H](c3ccccc3)O[C@H]2COC(=O)CCC(C)=NO[C@H](C)CN2CCCc3nc(C)c(C)cc32)cc1`, with “inactive”. Same read-out and setting: with `O=C1CCCC2=C1[C@H]1O[C@](CCCCN3C(=O)c4ccccc4C3=O)(Cc3ccccc31)O2` the entry was “inactive”.

Regarding `CCc1cc2c(nc1CC)CCN(CCC(C)=NO[C@@H](C)c1cn([C@H](CO)Cc3ccccc3)nn1)C2`, the Potency entry is “inactive”. On the same count and under the same terms, then `C=C[C@H]1CCC=C2C(=O)CCC[C@H]21`, with “inactive”; and `CCCNC(=O)N1C2=NC(C(=O)OC)=C(C(=O)OC)[C@@H]3N(C)c4ccc(OC)cc4[C@]23C[C@H]1C(=O)OC`, with “inactive”; and `COC(=O)[C@@H]1CC[C@H](C)[C@@H](c2ccc(C)cc2)N1C(=O)c1ccc(C=NOC[C@H]2O[C@H](c3ccccc3)C=C[C@H]2Oc2ccc(OC)cc2)cc1`, with “inactive”. For the compound `CC1=C[C@@H](COc2ccccc2)O[C@@]2(C1)C(=O)N(Cc1ccccc1)c1ccccc12`, the Potency entry was “inactive”. Same read-out and setting: then `CCc1cc2c(nc1CC)CCN(CCC(C)=NOC[C@H]1O[C@H](c3ccccc3)C=C[C@H]1Oc1ccc(OC)cc1)C2`, with “inactive”. For `CCOC(=O)OC[C@H]1O[C@H](c2ccc(C(C)=O)cc2)C=C[C@H]1Oc1ccc(-c2ccccc2)cc1`, the Potency entry is “inactive”. Regarding `CC(=O)OC[C@H]1O[C@H](CCON=C(C)CCN2CCc3nc(-c4ccccc4)c(-c4ccccc4)cc3C2)C=C[C@H]1OC(C)=O`, the Potency result is “inactive”. Take `C=CCOC(=O)N[C@@H](c1coc2ccccc2c1=O)[C@@H](C)C=CCC(=O)OC`: the Potency entry is “inactive”. `COc1ccc(O[C@H]2C=C[C@@H](c3ccccc3)O[C@H]2COC(=O)CCC(C)=NO[C@@H]2O[C@H](COC(C)=O)[C@@H](OC(C)=O)[C@H](OC(C)=O)[C@@H]2OC(C)=O)cc1`: the Potency result is “inactive”. Turning to `Cc1ccccc1Nc1oc(-c2ccccc2)nc1C(C)(C)C`, the Potency result was “inactive”. The same measure, in the same setting: then `COC(=O)C1=C(C)N(Cc2ccccc2)C(=NCC2CC2)NC1c1cccc(C(F)(F)F)c1` (centres undefined), with “inactive”; and `COC(=O)C1=C(C)N(Cc2ccccc2)C(=NCCc2ccc([N+](=O)[O-])cc2)NC1c1cccc(F)c1` (centres undefined), with “inactive”. `COc1ccc(O[C@H]2C=C[C@@H](c3ccccc3)O[C@H]2CON=C(C)CCN2CCCc3nc(C)c(C)cc32)cc1`: the Potency result is “inactive”.
